Assay [1] is described as follows: AP1 Signaling Pathway (AID 357; active = well fitted curve in either direction with a large enough effect, not every such curve was filed as active; note: % is set by controls: 0 for no effect and ±100 for the full control effect). The procedure, abridged:
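ME-180 cells with beta-lactamase reporter under AP-1 response element, stimulated with EC50 EGF; compounds tested in titration series, 5 h at 37 °C. CCF4 substrate added 2.5 h at room temperature; 460/530 nm emission ratio gave %activity and AC50.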

Assay [2] can be described thus: Stat Signaling Pathway (AID 446; active = well fitted curve in either direction with a large enough effect, not every such curve was filed as active;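 note: ME-180 cervical cancer cells given 40 pM IL-6 alongside compound; SIE-controlled beta-lactamase reporter measured as 460/530 nm FRET emission ratio; % is set by controls: 0 for no effect and ±100 for the full control effect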). The procedure, abridged: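 Screening format detects activators and inhibitors alike: ME-180 SIE-bla cells stimulated at 40 pM IL-6 for 5 hrs with compound, then dual-emission beta-lactamase read at 405 nm excitation.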
Assay [3] concerns the target Glucocorticoid receptor (Homo sapiens) (UniProt P04150). Kind of assay: GR-GFP Redistribution (AID 450;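 active = compounds whose dose series gives a full or clear partial fitted curve of increased nuclear translocation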; note: potency is the fitted concentration of half-maximal effect). The following applies: U2OS GR-GFP nuclear translocation, laser cytometry, 2 h.
For assay [4] the target is unchanged. Description: GR-EFC Redistribution (AID 451; calls by dose curve; note: potency is the fitted concentration of half-maximal effect). The following applies: CHO-K1 GR-EFC translocation, beta-gal luminescence, 2 h. The procedure, abridged: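 CHO-K1 cells stably expressing nuclear-localized β-gal enzyme acceptor and GR fused C-terminally to the enzyme donor fragment; ligand-driven nuclear translocation restores β-gal by complementation. Compounds titrated up to 46 uM final, 2 h at 37 °C; luminescence read.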

The target in assay [5] is Mitogen-activated protein kinase 10 (Mus musculus) (UniProt Q61831). Description: JNK3 AlphaScreen Assay (AID 530; active = well fitted curve in either direction with a large enough effect, not every such curve was filed as active;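 note: kinase came from lysate of stimulated human HepG2 cells; signal reports phosphorylation of biotinylated GST-cJun 1-79 at Ser73 with 10 µM ATP; % is set by controls: 0 for no effect and ±100 for the full control effect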). In outline:
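JNK3 came from HepG2 lysates pre-activated with IL-1beta and TNF-alpha and phosphorylated biotinylated GST-cJun (1-79) at 10 uM ATP, pH 7.6, room temperature. Compounds were titrated. AlphaScreen signal used anti-phospho-cJun (Ser73) antibody.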
In general terms: Alpha assays give light when donor and acceptor beads are brought close together.

Assay [6] addresses 3',5'-cyclic-AMP phosphodiesterase 4B (Homo sapiens) (UniProt Q07343). Description: qHTS Assay for Inhibitors of PDE-IV (AID 607; active = well fitted activation curve with a large enough effect in the main read-out, with a control signal flat, not every such curve was filed as active; note: % of control where 0% means no effect). The procedure, abridged: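 The readout is membrane depolarisation from a cAMP-sensing CNG channel, detected with a potential dye at ex 535/em 590. Cells were HEK293-derived (endogenous PDE-IV) at 1000 cells/well, titrated up to 22.9 uM final.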
In general terms: In qHTS, concentration-response curves come from the screen itself.

A short description of assay [7]: qHTS Assay for Lipid Storage Modulators (AID 1519; calls by dose curve). The following applies: Drosophila S3 cells, BODIPY lipid droplet/cell ratio, laser cytometry, cells loaded with oleic acid; for activity change, negative = inhibition: at 25.7 µM (top of the series). The procedure, abridged:
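Cells seeded at 5,000 per well were treated with compounds over a concentration series and loaded with oleic acid (400 uM, as added). Lipid droplet fluorescence (488 nm excitation, 500-530 nm channel) was read by laser-scanning cytometry and normalized to 20 uM Triacsin C.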

For assay [8], the target named is Ubiquitin carboxyl-terminal hydrolase 1 (Homo sapiens) (UniProt O94782). Kind of assay: Inhibitors of USP1/UAF1: Pilot qHTS (AID 504865).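 Note: rhodamine fluorescence freed from ubiquitin-rhodamine substrate followed over time; top concentration of the series differs between compounds; % is set by controls: 0 for no effect and ±100 for the full control effect; nearly all actives have a fitted effect of over 35% in size.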 In outline: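 In 50mM HEPES pH 7.8 containing 0.5mM EDTA, 1mM TCEP, 0.1 mg/ml BSA and 0.01% Tween-20, 1nM USP1/UAF1 is exposed to compound for 15 min, then Ub-Rho (150nM final) is added and fluorescence is read over time.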
Sequence of Ubiquitin carboxyl-terminal hydrolase 1 (Homo sapiens) (O94782 whole entry, looked up): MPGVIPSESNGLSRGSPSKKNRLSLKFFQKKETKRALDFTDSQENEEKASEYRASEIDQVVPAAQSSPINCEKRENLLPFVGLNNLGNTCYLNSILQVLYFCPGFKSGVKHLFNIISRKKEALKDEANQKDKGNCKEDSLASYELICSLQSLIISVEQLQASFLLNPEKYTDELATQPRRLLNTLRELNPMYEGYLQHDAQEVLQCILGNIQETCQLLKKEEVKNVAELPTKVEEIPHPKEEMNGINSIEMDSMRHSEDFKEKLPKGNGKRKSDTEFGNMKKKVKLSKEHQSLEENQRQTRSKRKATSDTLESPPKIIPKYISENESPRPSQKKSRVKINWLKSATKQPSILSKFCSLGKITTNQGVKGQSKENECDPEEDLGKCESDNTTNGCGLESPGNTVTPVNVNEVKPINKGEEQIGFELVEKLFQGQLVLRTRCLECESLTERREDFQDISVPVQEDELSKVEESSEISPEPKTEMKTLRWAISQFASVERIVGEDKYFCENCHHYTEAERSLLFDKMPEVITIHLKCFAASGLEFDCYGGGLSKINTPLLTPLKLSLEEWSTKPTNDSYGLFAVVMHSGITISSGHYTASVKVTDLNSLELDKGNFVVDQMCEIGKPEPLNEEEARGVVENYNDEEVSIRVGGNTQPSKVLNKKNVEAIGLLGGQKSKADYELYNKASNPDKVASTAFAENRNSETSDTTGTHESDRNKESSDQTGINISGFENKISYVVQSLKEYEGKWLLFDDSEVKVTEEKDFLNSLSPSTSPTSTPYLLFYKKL
Assay [9] in a line: NFAT Signaling Pathway (AID 444; active = well fitted curve in either direction with a large enough effect, not every such curve was filed as active;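 note: carbachol stimulus at about its EC50 of 1 µM final; % is set by controls: 0 for no effect and ±100 for the full control effect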). The following applies: Jurkat NFAT-bla M1, carbachol, beta-lactamase ratio, 5 h; at 17.2 µM (top of the series) unless noted. The procedure, abridged: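 Jurkat cells carrying an NFAT-driven β-lactamase reporter and co-transfected muscarinic M1 receptor were treated with compound plus carbachol (1 uM final, an EC50 level) for 5 h at 37 °C. CCF4 loading followed for 1 h at RT; 460/530 nm ratio gave %activity.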

A short description of assay [10]: qHTS profiling for inhibitors of Plasmodium falciparum proliferation (AID 504749).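 Note: 0% = DMSO vehicle and full inhibition = artemisinin control; nearly all actives have a fitted effect of over 60% in size.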 The following applies: P. falciparum in erythrocytes, SYBR Green DNA, 72 h, at 12.8 µM (top of the series). In outline: (§1)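 P. falciparum-infected erythrocytes (0.3% parasitemia, 2.5% hematocrit final) were exposed to compounds for 72 h at 37 C in 5% CO2, then lysed with SYBR Green buffer overnight at room temperature; parasite DNA fluorescence was normalized to artemisinin and DMSO controls.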

Assay [11] concerns C2A. The assay is described as above. As to conditions: P. falciparum in erythrocytes, SYBR Green DNA, 72 h; series mostly up to 12.8 µM. The procedure, abridged:
as §1

In assay [12] the test system is CP191. Described as above. The following applies: P. falciparum in erythrocytes, SYBR Green DNA, 72 h; series mostly up to 12.8 µM. In outline: as §1
Assay [13] has as its system CP217. The assay is described as above. As to conditions: P. falciparum in erythrocytes, SYBR Green DNA, 72 h; series mostly up to 12.8 µM. The procedure, abridged: as §1
The test system of assay [14] is CP238. The assay is described as above. As to conditions: P. falciparum in erythrocytes, SYBR Green DNA, 72 h; series mostly up to 12.8 µM. The procedure, abridged:
as §1

In assay [15] the test system is CP250. The description is as above. The following applies: P. falciparum in erythrocytes, SYBR Green DNA, 72 h; series mostly up to 12.8 µM. In outline:
as §1

Assay [16] relates to CP256. The assay is described as above. The following applies: P. falciparum in erythrocytes, SYBR Green DNA, 72 h; series mostly up to 12.8 µM. In outline:
as §1

The test system of assay [17] is FAB9. Described as above. As to conditions: P. falciparum in erythrocytes, SYBR Green DNA, 72 h; series mostly up to 12.8 µM. In outline: as §1
Assay [18] deals with JCK. Described as above. As to conditions: P. falciparum in erythrocytes, SYBR Green DNA, 72 h; series mostly up to 12.8 µM. The procedure, abridged:
as §1

Assay [19] has as its system PC49. The description is as above. The following applies: P. falciparum in erythrocytes, SYBR Green DNA, 72 h; series mostly up to 12.8 µM. The procedure, abridged: as §1
Assay [20] has as its system SC27B. Described as above. As to conditions: P. falciparum in erythrocytes, SYBR Green DNA, 72 h; series mostly up to 12.8 µM. In outline:
as §1

[21] abbreviates: measured here: cell count channel max response.
The mark [22] stands for this setting: measured here: lipid channel max response.

Results filed as inconclusive are left out. Calls of active or inactive are those of the source. Unless noted, calls come from the whole dose curve; as a rule, active = well fitted inhibition curve with a large enough effect; inconclusive = small, poorly fitted or top-dose-only effect; inactive = flat fitted curve, though single readings scatter.

Sequence of Glucocorticoid receptor (Homo sapiens) (P04150 whole entry, looked up, the tested form may be a part): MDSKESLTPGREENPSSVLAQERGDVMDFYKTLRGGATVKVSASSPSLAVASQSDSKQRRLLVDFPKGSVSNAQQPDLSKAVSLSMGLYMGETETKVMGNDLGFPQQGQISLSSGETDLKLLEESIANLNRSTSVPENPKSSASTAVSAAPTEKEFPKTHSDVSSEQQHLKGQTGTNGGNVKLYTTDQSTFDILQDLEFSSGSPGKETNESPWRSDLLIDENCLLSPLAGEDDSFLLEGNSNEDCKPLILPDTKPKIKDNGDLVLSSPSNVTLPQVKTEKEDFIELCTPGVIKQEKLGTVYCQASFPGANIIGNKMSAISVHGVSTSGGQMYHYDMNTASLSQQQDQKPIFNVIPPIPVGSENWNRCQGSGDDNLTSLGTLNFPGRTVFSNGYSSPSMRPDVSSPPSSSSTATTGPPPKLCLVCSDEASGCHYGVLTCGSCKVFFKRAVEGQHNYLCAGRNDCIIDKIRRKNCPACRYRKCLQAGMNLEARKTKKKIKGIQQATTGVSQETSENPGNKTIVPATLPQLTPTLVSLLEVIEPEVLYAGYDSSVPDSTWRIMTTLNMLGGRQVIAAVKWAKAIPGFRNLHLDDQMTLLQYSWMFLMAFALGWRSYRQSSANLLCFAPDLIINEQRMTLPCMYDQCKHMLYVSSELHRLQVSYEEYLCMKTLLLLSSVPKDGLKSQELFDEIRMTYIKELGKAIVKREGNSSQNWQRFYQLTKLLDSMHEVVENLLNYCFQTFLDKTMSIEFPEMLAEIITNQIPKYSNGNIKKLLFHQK
Sequence of 3',5'-cyclic-AMP phosphodiesterase 4B (Homo sapiens) (Q07343 whole entry, looked up): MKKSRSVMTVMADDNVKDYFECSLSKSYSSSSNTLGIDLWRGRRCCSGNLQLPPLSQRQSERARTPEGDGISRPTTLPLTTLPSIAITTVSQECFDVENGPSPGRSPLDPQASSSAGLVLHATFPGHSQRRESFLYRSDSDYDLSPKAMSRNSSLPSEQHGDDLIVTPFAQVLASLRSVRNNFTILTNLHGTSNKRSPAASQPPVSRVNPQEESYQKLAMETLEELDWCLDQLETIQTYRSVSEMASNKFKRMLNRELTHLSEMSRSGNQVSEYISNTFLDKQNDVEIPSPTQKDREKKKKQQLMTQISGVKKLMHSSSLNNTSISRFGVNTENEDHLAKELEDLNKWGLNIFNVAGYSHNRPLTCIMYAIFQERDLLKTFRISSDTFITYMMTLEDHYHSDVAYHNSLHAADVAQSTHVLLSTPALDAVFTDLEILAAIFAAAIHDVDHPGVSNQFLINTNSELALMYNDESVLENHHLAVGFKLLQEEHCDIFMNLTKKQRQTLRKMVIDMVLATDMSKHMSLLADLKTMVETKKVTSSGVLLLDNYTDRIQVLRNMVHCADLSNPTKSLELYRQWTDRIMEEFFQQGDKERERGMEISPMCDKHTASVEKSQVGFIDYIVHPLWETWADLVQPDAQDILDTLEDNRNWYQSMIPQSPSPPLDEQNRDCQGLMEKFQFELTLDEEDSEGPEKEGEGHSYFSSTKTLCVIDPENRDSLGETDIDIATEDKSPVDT

With `C[C@@]1(O)CCOC(=O)C1`, the compound was called inactive in assay [1], in assay [2] and in assay [6]. Besides, the Potency in [3] and in assay [4] was > 20.6 µM (inactive) each time. Also, the Potency entry in assay [5] and in assay [8] was “inactive” each time. In assay [7], the activity change, negative = inhibition is -1.74% (inactive). Besides, the max response in assay [7] (setting [21]) was -3.45%; in assay [7] (setting [22]), -5.01%.
Turning to `CC(C)(C)NC(=O)[C@@H]1CC[C@@H]2[C@@H]3CC[C@@H]4NC(=O)C=C[C@@]4(C)[C@H]3CC[C@]21C`, the result in assay [1], in [2] and in assay [6] was inactive. Besides, the activity change, negative = inhibition in assay [9] was 3.14% (inactive); in assay [7], -1.87% (inactive). Further, the Potency in assay [3] and in [4] was > 20.6 µM (inactive) each time. Besides, the Potency entry in assay [5], in assay [8], in assay [11], in assay [12], in assay [13] and in [14] was “inactive” each time. Further, the Potency result in [15], in assay [16], in assay [17], in assay [18], in assay [19] and in [20] was “inactive” each time. In addition, the max response is -11.6% in [7] (setting [21]) and -13.3% in assay [7] (setting [22]). The activity, negative = inhibition is 6.77% (inactive) in assay [10] (parasite line A) and -2.48% (inactive) in assay [10] (parasite line B).
Take `CC1=C(C(=O)O)N2C(=O)[C@@H](NC(=O)[C@@H](N)c3ccc(O)cc3)[C@@H]2SC1`: the compound was classed as inactive in assay [1], in assay [2] and in [6]. Further, the results for the activity change, negative = inhibition in assay [9] and in assay [7] were -8.2% (inactive) and 1.21% (inactive), respectively. Also, the Potency in assay [3] and in assay [4] was > 20.6 µM (inactive) each time. For the same compound, the Potency entry in [5], in assay [8], in assay [11], in assay [12], in [13] and in [14] was “inactive” each time. The Potency result in assay [15], in [16], in assay [17], in assay [18], in assay [19] and in assay [20] was “inactive” throughout. Moreover, the max response in assay [7] (setting [21]) was -1.1%; in [7] (setting [22]) it was -2.01%. Moreover, the activity, negative = inhibition in assay [10] (parasite line A) was 9.01% (inactive); in assay [10] (parasite line B), 1.57% (inactive).
In the case of `c1ccc2c3c([nH]c2c1)[C@@H]1[C@H]2CC[C@H]([C@H]4CCCN[C@H]42)N1CC3`, the call in assay [1], in assay [2] and in assay [6] was inactive. Further, in assay [3], the Potency is > 20.6 µM (inactive). The Potency entry in assay [5] is “inactive”. Also, the activity change, negative = inhibition in assay [7] was -1.37% (inactive). The max response was 0.348% in assay [7] (setting [21]) and -3.2% in assay [7] (setting [22]).
For the compound `NC[C@@H]1O[C@H](O[C@@H]2[C@H](O[C@@H]3O[C@H](CO)[C@@H](O)[C@@H]3O)[C@@H](O)[C@@H](N)C[C@H]2N)[C@@H](N)[C@H](O)[C@@H]1O`, the call in [1], in assay [2] and in assay [6] was inactive. In addition, the activity change, negative = inhibition in [9] is -8.79% (inactive); in [7], -2.12% (inactive). The Potency in [3] and in assay [4] was > 20.6 µM (inactive) throughout. Moreover, the Potency result in assay [5], in [8], in assay [11], in assay [12], in assay [13] and in assay [14] was “inactive” each time. Also, the Potency result in assay [15], in [16], in assay [17], in assay [18], in assay [19] and in assay [20] was “inactive” throughout. In addition, the max response in [7] (setting [21]) was -8.12%; in assay [7] (setting [22]), -11.1%. Further, the activity, negative = inhibition in [10] (parasite line A) is -3.69% (inactive); in [10] (parasite line B), 2.48% (inactive).
